Screens as filed in PubChem BioAssay.
CYP2C19 activ = human CYP2C19 activators, primary screen, biochemical, luminescence. Cytochrome P450 2C19 (Homo sapiens), P33261. recombinant CYP2C19, luciferin-H EGE luminescence; hits give high values; 0 = fully inhibited enzyme, 1 = untreated enzyme. activation factor at 5 µM. 96,000 tested, under 10 active. AID 1025, 2008;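 active = activation factor of at least 2 at 5 µM in the primary screen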;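 note: 0 = wells with 2.5 mM tranylcypromine and 1 = vehicle-only wells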
CYP2C9 inhib = blockers of cytochrome P450 2C9 activity – biochemical, luminescence, ADME assay, primary screen. 96,000 compounds, 20% hits. CYP2C9 Supersomes, luciferin-H conversion. inhibition, % at 5 µM;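 active = blocking of liver enzyme CYP2C9 beyond about 50% at 5 µM, limit read from the data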
Target sequence (P11712 whole entry, looked up): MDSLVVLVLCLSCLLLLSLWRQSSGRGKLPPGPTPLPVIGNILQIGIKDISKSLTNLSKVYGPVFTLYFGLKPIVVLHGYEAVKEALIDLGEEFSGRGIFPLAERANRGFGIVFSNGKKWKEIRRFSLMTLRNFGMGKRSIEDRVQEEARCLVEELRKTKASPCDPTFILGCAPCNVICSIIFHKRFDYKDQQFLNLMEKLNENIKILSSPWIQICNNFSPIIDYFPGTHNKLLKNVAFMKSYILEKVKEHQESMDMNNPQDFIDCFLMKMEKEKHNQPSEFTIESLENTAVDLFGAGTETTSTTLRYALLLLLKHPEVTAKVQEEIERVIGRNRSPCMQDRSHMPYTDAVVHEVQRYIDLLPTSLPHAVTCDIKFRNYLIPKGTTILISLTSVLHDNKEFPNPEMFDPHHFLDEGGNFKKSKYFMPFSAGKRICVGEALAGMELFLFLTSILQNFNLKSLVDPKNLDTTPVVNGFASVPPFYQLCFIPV
CYP2C19 inh = blockers of cytochrome P450 2C19 activity – biochemical, luminescence, ADME assay, primary screen; inhibition, % at 5 µM; AID 778, 2007; CYP2C19 Supersomes, luciferin-H EGE luminescence, 30 min; 96,000 compounds, 21% hits; P33261;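 active = CYP2C19 inhibition above a set limit at 5 µM in the primary screen, cut at about 50% in these data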;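 note: plate controls were negative control wells for no effect and 2.5 mM tranylcypromine positive control for full effect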
CYP2C9 act = human CYP2C9 activators, primary screen, biochemical, luminescence | Cytochrome P450 2C9 (Homo sapiens), P11712 | recombinant CYP2C9, luciferin-H conversion; hits give high values; factor 1 = untreated enzyme, 0 = blocked | activation factor at 5 µM | 96,000 compounds, 1.4% hits | AID 1024, 2008;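 active = activation factor of 2 or more for CYP2C9 at a 5 µM dose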;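 note: 0 = sulfaphenazole-blocked wells and 1 = vehicle-only wells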
PLAP act = PLAP enzyme activators, biochemical, luminescence, HTS; Alkaline phosphatase, placental type (Homo sapiens), P05187; purified PLAP enzyme, luminescent substrate read-out; hits give high values; activation fold at 20 µM; 96,000 compounds, 1.2% hits; AID 696, 2007; in the data active = activation fold above about 2
* hit, by the source's call. This is a sample that favours compounds with a hit; in the whole collection about 31% have one here.

SMILES | CYP2C19 activ | CYP2C9 inhib | CYP2C19 inh | CYP2C9 act | PLAP act
Cc1cc(OCC(=O)Nn2cnnc2)ccc1Br | 0 | 100* | 100* | 0 | 1.3
O=C(NCCCN1CCOCC1)c1cc(-c2ccccc2)on1 | 0.9 | -11 | 14 | 1.1 | 1
CC(=O)N(/N=C1\Sc2ccccc2C1=O)c1ccccc1 | 0.5 | 63* | 50* | 0.4 | 0.8
CC1=CCC(C(=O)O)(C(=O)N/N=C/c2cccs2)C(c2ccc([N+](=O)[O-])cc2)C1 (stereo unspecified) | 1 | 20 | 2 | 0.8 | 1.3
O=C(c1ccc2c(c1)OCO2)N(c1ccc(Cl)cc1)C1C=CS(=O)(=O)C1 (stereo unspecified) | 0.3 | 25 | 70* | 0.8 | 0.8
Cc1ccc2c(c1)N(CC(=O)OC(CC(C)C)C(=O)NC1CCCC1)C(=O)CO2 (stereo unspecified) | 0.3 | 63* | 69* | 0.4 | 1.3
COc1cc(C2SCC(=O)N2c2nnc(C34CC5CC(CC(C5)C3)C4)s2)cc(OC)c1OC (stereo unspecified) | 1 | 41 | -4 | 0.6 | 1.7
Cc1cccc(OCC(=O)NC(C)C(=O)N/N=C/c2c(OCc3ccccc3)ccc3ccccc23)c1 (stereo unspecified) | 0.5 | 89* | 49 | 0.1 | 1.6
COc1cc2c(cc1OC)C(c1cccnc1)CC(=O)N2 (stereo unspecified) | 1 | 7 | -4 | 0.9 | 0.9
Cn1c(=O)c(NCCc2ccccc2)c2c3c(cccc31)C(=O)c1ccccc1-2 | 0.2 | 98* | 78* | 0 | 0.9
COc1ccc(C(=O)NC2CCN(C(=S)Nc3cc(C)ccc3C)CC2)cc1 | 1 | -10 | 0 | 1.1 | 0.8
COc1ccccc1NC(=S)NC(=O)C(C)(C)C | 0.8 | 28 | 22 | 0.7 | 1.1
Cc1c(C#N)c(NC(=O)c2cccc(Cl)c2)n(Cc2ccccc2)c1C | 1 | 3 | -1 | 1 | 1
CC(C)c1ccc(NC(=O)C(c2ccccc2)N2CCC3(CC2)OCCO3)cc1 (stereo unspecified) | 0.8 | 6 | 23 | 0.9 | 1.5
CCOC(=O)CN1NC2(CCC(C)CC2)NC1=S (stereo unspecified) | 0.4 | -2 | 61* | 1 | 0.8
COc1ccc(-c2nnc(SCC(=O)NC(=O)NCc3ccco3)o2)cc1 | 0.5 | -18 | 52* | 1.2 | 0.9
CN(C)c1ccc(C2C3C(=O)NC(=O)C3ON2c2ccc(Cl)cc2)cc1 (stereo unspecified) | 0.5 | 37 | 51* | 0.6 | 1.4
CC(CCc1ccccc1)NC(=O)c1ccccc1 (stereo unspecified) | 0.3 | 91* | 66* | 0.1 | 1.1
COc1ccc(C(=O)N2CCCC(c3ccccc3)C2)cc1 (stereo unspecified) | 0 | -24 | 95* | 1.2 | 1.7
O=C1c2ccccc2C(=O)N1OCc1cccc(Cl)c1 | 0.2 | -5 | 76* | 1.1 | 0.8
CCOc1cc(N2CCOCC2)c(OCC)cc1NC(=O)c1cc(-c2ccco2)nc2ccccc12 | 0.7 | 27 | 32 | 0.7 | 1.8
Cc1ccc(Cn2c(CN3CC(C)OC(C)C3)nc3c2c(=O)[nH]c(=O)n3C)cc1 (stereo unspecified) | 1 | 2 | 2 | 1 | 1.1
Cc1cccc(/N=C/c2c(O)c3ccccc3oc2=O)n1 | 0.8 | -2 | 16 | 1 | 1
COc1cccc(CNC(=O)c2cc3c(C)nc4ccccc4c3o2)c1 | 0.6 | 17 | 36 | 0.8 | 1.5
COc1ccc(N(CC(=O)Nc2ccc3c(c2)OCO3)S(=O)(=O)c2ccccc2)c(OC)c1 | 0 | 99* | 99* | 0 | 1.6
SMILES | CYP2C19 activ | CYP2C9 inhib | CYP2C19 inh | CYP2C9 act | PLAP act
CCCCNC(=O)NS(=O)(=O)c1ccc(C(=O)OC)o1 | 1 | 15 | -2 | 0.9 | 0.9
Cc1c(Cl)cccc1NC(=O)CN1CCC(C(O)(c2ccccc2)c2ccccc2)CC1 | 1 | 70* | 1 | 0.3 | 1.4
Cc1ccc(C2CC(c3ccccc3Cl)n3nc(N)nc3N2)cc1 (stereo unspecified) | 0.8 | 6 | 24 | 0.9 | 1
O=C(CN1C(=O)CC(c2ccco2)Sc2ccccc21)NCc1ccc2c(c1)OCO2 (stereo unspecified) | 0.1 | 86* | 94* | 0.1 | 1.5
CC(=O)Cc1nsc(NC(=O)c2cc(-c3cccc(C(F)(F)F)c3)oc2C)n1 | 1 | 21 | -3 | 0.8 | 1.3
CCC(=O)Nc1ccc(NC(=O)c2ccc3c(c2)OCO3)cc1 | 0.9 | 14 | 9 | 0.9 | 0.9
O=C(N/N=C/c1cccs1)c1ccccn1 | 1.2 | -12 | -17 | 1.1 | 1.4
Cc1nnc(NC(=O)CSc2ncnc3c2cnn3-c2ccccc2C)s1 | 1.2 | 37 | -18 | 0.6 | 0.8
